Experimental data as given in PubChem BioAssay AID1508600 (Functional Genomics Laboratory (NCATS/FGL), 2020).
Among all 53,000 sequences or so, about 3,700 (7%) were called active. The full list was thinned out, with actives kept by preference. A number with no mark means an inactive call.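 The calls were made as follows: active = gene knockdowns whose robust z-score for IL-1 alpha signal is at least 2 or at most -2, so actives lie on both sides; inactive = the rest.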

experiment: Components of the Cytosolic LPS Sensing Pathway: Gene Identification via Genome-wide siRNA Screen; details: RAW264.7 macrophages, IL-1a HTRF, actives lie on both sides, screened at 100 nM (by protocol), cells primed 5 h with Pam3CSK4 first;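 also: robust z of the log signal after scaling to non-targeting control siRNA wells of the plate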
In short: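 Supernatant IL-1a by HTRF from RAW264.7 cells primed with Pam3CSK4 (5 hours) and transfected with LipidA (24 hour) after 48h siRNA knockdown at 100 nM; cell viability checked with CellTiter-Glo.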

Sequence | z-score
CCAGAAUUGAACUUCAAGUTT against 2610008E11Rik | -0.00302
GCUCUUGAUGUUUAGAGUUTT against Usp17lf | 0.345
GGACAGCAGCAACAACAUCTT against Dnase1l3 | -2.04 (active)
CCAGAAACCGUGAUAAAAUTT against Immp2l | 2.12 (active)
GCAAGUUAAGGAUAUCAUGTT against Katna1 | 1.2
CGGGACUAUUAUUACUCCATT against Ap2m1 | -1.22
CCCAUGGAAAUCCUCAGUATT against Ctsa | -2.1 (active)
GGCUGCUGACAUUUUCAUCTT against Lrrc28 | 1.53
CCGGAAGAGCUUGCUUUAUTT against Sgpp2 | 1.19
GGAGACCUUCCAGAACACATT against Mesd | 2.38 (active)
GGCCAAGAAAAUCCUGUGGTT against Mfsd5 | -2.71 (active)
CCUGGUACAAUCAAACUGCTT against Rnf222 | 0.516
GCUCUAAAUGAACAUCUCATT against Snai3 | 0.322
GGGUUGUCUUCAUCUACUUTT against Crhr1 | 3.47 (active)
GGUGGAGUUAACGAGAAACTT against Ccn1 | 0.69
GGCAACAUUAGAAGACAGUTT against Tfb1m | -0.591
GGAGCAACAACUUAAAUGUTT against Slc16a4 | 1.18
CGGUUCUUCCAUCAAAUGGTT against Prodh | 1.07
GGAGAAUAUUCUCUGUGGATT against Rab11fip5 | -2.71 (active)
GGUAUUCAGUAUUUUGACUTT against Olfr196 | 1.56
GCAGAUACCAUGAUACAGUTT against Med20 | -0.154
CGUGAUGUACAUGCAGGAUTT against Slc48a1 | 2.83 (active)
GGCGGAAGCCAUCUAACUUTT against Arhgef4 | -0.519

Sequence | z-score
GGAUUAUCCUGGCUUGUUGTT against Rdh12 | -0.962
CCCGGUUCUUAGGUUUGUATT against Prr15l | 1
GGGUCACUUGGAUUGUGGATT against Tmx2 | -0.0195
GCUUAAUUUCAUUUCAAGGTT against B3gnt5 | 0.496
GGUUUUUCUGAGUUUCCGUTT against Il4i1 | -1.03
GGAGCAUAUAUAGAAUUAGTT against Mrps22 | 3.01 (active)
GGAGACGAAUCCUUUCAGUTT against Mis12 | 0.476
GCGACUUUAGCUAAACAUGTT against Kcns2 | 1.79
GGUCAUCGGGUAAUUAAUCTT against Rad52 | -0.618
GGUGGUUAUGAUCUAUGAUTT against Dazap1 | -1.43
GGUUUAAUGUUAUAUACGGTT against Olfr606 | 2.43 (active)
GGAGUAUGUCCAUUGUCACTT against Vmn1r230 | -2.54 (active)
GGCAUCAAGUCCAUUUUUGTT against Slc12a4 | 0.108
GUCAGAACCAUAGCCAUGATT against Vmn1r202 | -0.623
GGAACAGCGGCUAACUUAUTT against Asic4 | 1.4
CCCUGUUGAUGAACAAAUCTT against Ddt | -0.262
GGCUUCUUUAUGUUUCCUUTT against Usp48 | -1.46
GGACAGAUUCGACAAAGAGTT against Olfr1535 | -0.193
GGACAACCAGCUCAUUGUGTT against Cd82 | -1.09
GGAGAUUUCCCGACUUAACTT against Tnip2 | 1.68
GCCCAAGCUUUUAUCAAGATT against Frmd4b | 1.48
GCCAAUCGUAACUUGCUAATT against Arhgap19 | 0.865
GCAGCUGUCAUGUAUACAGTT against Olfr59 | -0.867

Sequence | z-score
GCAUAUCGCUUUUGUGAGCTT against E2f6 | 2.31 (active)
GCGAAUGUAGUGUAUUAUGTT against Prkd1 | 0.259
GGAUGGCAGCUUUGACCUUTT against Cdc42ep2 | 0.566
GGAGUGGUGUGUCAUUGAUTT against Impact | -0.663
GGGAUUUUGUGAUGUCCGCTT against Mmp23 | 0.422
GUUUUACAAAUUCCUCCAUTT against Olfr1447 | 0.345
GGUUCGUCGCCUUUUAGGGTT against Alx4 | 3.74 (active)
GGUUACCACACUAUGUUACTT against Tbc1d2b | 0.454
GGCAGAAGAACUUUUCCAGTT against Capsl | 0.874
GCAGUUGGUAUUGUUAACUTT against Maml1 | -0.0252
GAAUCCGAGAUACGAGCCUTT against H2-D4 | 0.0829
GCUCCAACUACAUUGACUATT against Olfr1410 | -0.396
GGUACUGGCAUGGUGACAATT against Mmp11 | -2.52 (active)
GCAAAGUUCACCUAAUUGGTT against Lipc | -1.03
GGAAGACCAGCAGUUAAGATT against Grb10 | -1.56
GAAGCUAGAAGAGAUUAAATT against Cep41 | 0.821
GGAAAAAGCCAAGCUCAUCTT against Syt3 | -1.5
GGAAAUACCCACCUUAUACTT against Efhc2 | 2.51 (active)
GGAUAAGUGGUCUGCACUATT against Ube2c | -0.412
GGCUAGAUGACAACCGCAUTT against Flrt1 | 1.13
GGAAAGAGUGUGCAAACUCTT against Ly6d | 0.0731
GCUAUGUCAUGGUUGGAACTT against Bag6 | 0.597
GGGAAGUGGAAACAGUUCUTT against Icam2 | 0.461
